Our source for the activity (max response) and Potency values is PubChem BioAssay (NCATS).

Values joined by “and” are separate entries in the source; they are usually repeats but may differ in a detail not shown here. Equal entries are not always repeated. Inconclusive results are not listed. A number with no mark means an inactive call. Active and inactive are the calls of the source. Calls come from the whole dose curve; as a rule, active = well fitted cell-killing curve with a large enough effect; inconclusive = small, poorly fitted or top-dose-only effect; inactive = flat fitted curve, though single readings scatter.
% is set by controls: 0 for no effect and ±100 for the full control effect.

This test is described as follows: Cellular viability qHTS for adrenocortical cancer (ACC) cell line SW-13 (AID 1963989).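 For activity (max response): cells grown in serum-free medium with ITS supplement.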 Note: nearly all actives have a fitted effect of over 65% in size. The following applies: SW-13 ACC cells viability, CellTiter-Glo, 48 h; activity (max response): active compounds read low. The text has this:
PI: Naris Nilubol, MD Surgical Oncology Program, National Cancer Institute (NCI) National Institute of Health (NIH), Bethesda, Maryland Adrenocortical cancer (ACC) is a rare malignancy with poor survival outcomes and few treatment options. Currently, mitotane is the only FDA-approved therapy for ACC. Although adjuvant radiation therapy is rarely utilized, it has the potential to improve survival in select cases. Through a quantitative high-throughput drug screen (qHTS), we identified auranofin (AF), a thioredoxin reductase (TXNRD) inhibitor, as a promising candidate drug. This study aims to evaluate whether AF can enhance the efficacy of radiation therapy in the treatment of ACC. Two human ACC cell lines, SW-13 and NCI-H295R, were screened using the National Center for Advancing Translational Sciences (NCATS) Pharmaceutical Collection (NPC) and the Mechanism Interrogation PlatE (MIPE) library (~4,991 compounds). CellTiter-Glo (Cat # G7570, Promega, Madison, WI) was utilized to measure cell viability. Described herein are the results of the corresponding viability assay.
PROTOCOL TABLE (as described by Inglese J, Shamu CE and Guy RK. 2007) SEQUENCE No. (e.g., 1, 2, 3, etc.); […] (e.g., Cells, Incubation, Reagent, etc.); VALUE; DESCRIPTION. 1; Cells; 5 uL; white, solid-bottom, 1536-well tissue-culture treated plates. 2; Time; overnight culture at 37C with 5% CO2. 3; Compounds and control; 23 nL; Kalypsis pin tool (Wako USA) equipped with a 1536-well pin head to transfer to the assay plates. 4; Time; 48 hours; 37C with 5% CO2. 5; Reagent; 4 uL; CellTiter-Glo luminescent substrate mix. 6; Time; 20 min at room temperature. 7; Detection; Luminescence; ViewLux plate reader NOTES (numbers refer to Sequence numbers above) 1. SW13 cells were harvested from a T175 flask and resuspended in ITS-supplemented DMEM serum-free medium at a concentration of 300 000 cells/mL. Then 5 uL of resuspended cells were dispensed into each well of white, solid-bottom, 1536-well tissue-culture-treated plates using a multidrop combi dispenser. The plates were covered with stainless steel gasket lids. 2-3. The plates were cultured overnight at 37C with 5% CO2. Twenty-three nL of compounds (eight selected concentrations from the NPC / MIPE) or positive control (10 mM stock of bortezomib) in DMSO was transferred to each well of the assay plate using a pin tool (Kalypsys, San Diego, CA, USA). The final concentration of the compounds in the 5 uL assay volume ranged from 0.5 nM to 46 uM. 4-6. After 48 hours of incubation at 37C and 5% CO2, 4 uL of CellTilter-Glo luminescent substrate mix (Promega, Madison, WI, USA) was added to each well. Then the plates were incubated for 20 minutes at room temperature. 7. After incubation, luminescence was measured using a ViewLux plate reader (PerkinElmer, Waltham, MA, USA) with a clear filter was used to measure the number of metabolically competent cells. To determine compound activity in the qHTS assay, the titration-response data for each sample was plotted and modeled by a four-parameter logistic fit yielding IC50 and efficacy (maximal response) values. […] REFERENCES: Inglese J, Shamu CE and Guy RK, Reporting data from high throughput screening of small molecule libraries, Nature Chemical Biology, 2007, 3(8): 438-441. doi.org/10.1038/nchembio0807-438.
Take `CCCNC(C)(C)COC(=O)c1ccccc1`: the activity (max response) is -2.6%.

Consider `CCN(CC)CCNC(=O)c1cc(Br)c(N)cc1OC`, for which the activity (max response) is -8.12%.

With `CN1C(=O)c2ccccc2C1=O`, the activity (max response) was -9.75%.

On to `Oc1cc(O)c2c(c1)O[C@H](c1ccc(O)c(O)c1)[C@H](O)C2`, for which the activity (max response) is 11.2%.

On to `COC(=O)C(c1ccccc1Cl)N1CCc2sccc2C1` (stereo not given), for which the activity (max response) was 0.0767%.

Turning to `Oc1cccc(O)c1`, the activity (max response) was 6.94%.

As to `CN1CCN(C2CCC(n3cc(-c4ccc(Oc5ccccc5)cc4)c4c(N)ncnc43)CC2)CC1` (stereo not given), the Potency is 1.58 µM (active).

As to `CC(=O)O[C@H]1C[C@@H]2CC[C@@H]3[C@H](CC[C@@]4(C)[C@H]3C[C@H]([N+]3(C)CCCCC3)[C@@H]4OC(C)=O)[C@@]2(C)C[C@@H]1N1CCCCC1`, the activity (max response) is 0.69%.

As to `Clc1cc2c(NC3CCCC3)nnc(-c3ccncc3)c2cc1Cl`, the activity (max response) is -2.48%.

For `O=C(O)C(=O)Nc1cccc(-c2nn[nH]n2)c1`, the activity (max response) was 14.5% and 11%.

`Cc1ccc(S(=O)(=O)NC(=O)NC2CCCC2)cc1`: the activity (max response) is 10.7%.

`C[C@@H](Oc1cc(-n2cnc3ccc(CN4CCN(C)CC4)cc32)sc1C(N)=O)c1ccccc1C(F)(F)F`: the Potency was 0.0501 µM (active).

Turning to `O=C(Nc1ccc(OC(F)(F)Cl)cc1)c1cnc(N2CC[C@@H](O)C2)c(-c2ccn[nH]2)c1`, the Potency was 20 µM (active).

Turning to `CCCCCCCCCCC(CO)CCCCCCCC` (stereo not given), the activity (max response) was 0.379%.

As to `CN(C)[C@@H]1C(=O)C(C(=O)NCN2CCCC2)=C(O)[C@@]2(O)C(=O)C3=C(O)c4c(O)cccc4[C@@](C)(O)C3C[C@@H]12` (stereo not given in full), the activity (max response) is -7.75%.

On to `C[C@@H]1CN(c2c(F)c(N)c3c(=O)c(C(=O)O)cn(C4CC4)c3c2F)C[C@H](C)N1`, for which the activity (max response) was -1.88%.

`CN(C)c1ccccc1CN1CCCN(Cc2ccccc2N(C)C)C1c1ccncc1`: the Potency is 28.2 µM (active).

Regarding `O=C(O)C1CCC1`, the activity (max response) was 11.6%.

Turning to `COc1cccc2c1c(O)c(C(=O)N(C)c1ccc(C(F)(F)F)cc1)c(=O)n2C`, the activity (max response) was -27.3%.

With `CNC(=O)c1c(-c2ccc(F)cc2)oc2cc(N(CCO)S(C)(=O)=O)c(C3CC3)cc12`, the activity (max response) is -0.986%.

Turning to `COc1ccc([C@@H]2Sc3ccccc3N(CCN(C)C)C(=O)[C@@H]2OC(C)=O)cc1`, the activity (max response) is -9.3% and 4.69%.

`CCCCCCCCCCCCCCCC[n+]1ccccc1`: the Potency is 3.66 µM (active).

For the molecule `CC(CC1c2ccccc2CCc2ccccc21)CN(C)C` (stereo not given), the activity (max response) was -20.3%.

Consider `S=P(N1CC1)(N1CC1)N1CC1`, for which the activity (max response) was 10.4%.

As to `N[C@@H]1CN(c2c(F)cc3c(=O)c(C(=O)O)cn([C@@H]4C[C@@H]4F)c3c2Cl)CC12CC2`, the activity (max response) was -10.4%.

As to `CCOC(=O)C=C[C@H](C[C@@H]1CCNC1=O)NC(=O)[C@@H](CC(=O)[C@@H](NC(=O)c1cc(C)on1)C(C)C)Cc1ccc(F)cc1`, the activity (max response) is -3.62%.

Regarding `Cn1cc[nH]c1=S`, the activity (max response) is 12%.

Take `C[C@@H](O)[C@H](N)C(=O)O`: the activity (max response) was 12.2%.

With `CC(CCc1ccc2c(c1)OCO2)NN` (stereo not given), the activity (max response) was 9.04%.

Turning to `Cc1ccc(-c2nc(N)nc3c2nnn3Cc2cccc(CO[C@H]3CCOC3)n2)o1`, the activity (max response) was -12.5%.

In the case of `CC[C@H]1OC(=O)[C@H](C)[C@@H](O[C@H]2C[C@@](C)(OC)[C@@H](O)[C@H](C)O2)[C@H](C)[C@@H](O[C@@H]2O[C@H](C)C[C@H](N(C)C)[C@H]2O)[C@](C)(O)C[C@@H](C)C(=O)[C@H](C)[C@@H](O)[C@]1(C)O`, the activity (max response) is 4.41%.

Take `Cc1cc(NC(=O)Nc2ccc(N(C)C)cc2)c2cc(F)cc(F)c2n1`: the activity (max response) was -2.18%.

Regarding `O=C1Cc2cc(C(=O)NC3C[C@H]4CC[C@@H](C3)N4S(=O)(=O)CC3CCN(CCCC(F)(F)F)CC3)c(Cl)cc2N1` (stereo not given in full), the activity (max response) was -5.12%.

With `CC(=O)NCCCS(=O)(=O)O`, the activity (max response) was 5.88%.

For the molecule `C#C[C@]1(O)CC[C@H]2[C@@H]3CCc4cc(O)ccc4[C@H]3CC[C@@]21C`, the Potency is 7.94 µM (active).

On to `COc1ccc(C(=O)CC2(O)C(=O)Nc3c(Cl)ccc(Cl)c32)cc1` (stereo not given), for which the activity (max response) is -14.9%.

For the molecule `CC(=O)Nc1ccn(C2COC(COC(=O)c3ccccc3)O2)c(=O)n1` (stereo not given), the activity (max response) was -9.44%.

For the molecule `O=C(O)c1ccc(OCCN2CCCCC2)cc1`, the activity (max response) is 10.8%.

Take `CCN1CCC[C@H]1CNC(=O)c1cc(S(N)(=O)=O)ccc1OC`: the activity (max response) was 6.63%.

Regarding `CCCC(=O)O[C@]1(C(=O)COC(=O)CC)CC[C@H]2[C@@H]3CCC4=CC(=O)CC[C@]4(C)[C@H]3[C@@H](O)C[C@@]21C`, the activity (max response) is 8.42%.
